Of roughly 7,900 targets only a part is listed; those with a hit were picked by preference. About 0.6% of all pairs of compound and target were hits.
Experiments:
Experiment in all cases: log2 fold change, soluble protein after heating vs DMSO (PISA); higher = thermal stabilisation; K562 cells, 10 uM, 30 min; active = over 0.2 and 3.5 SD of the protein, either way, in both replicates (recomputed)
bafetinib = compound: Cc1ccc(NC(=O)c2ccc(CN3CC[C@H](N(C)C)C3)c(C(F)(F)F)c2)cc1Nc1nccc(-c2cncnc2)n1 [bafetinib]
Outline: (§1)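 For each measurement, 10 μM compound was applied for 30 min to K562 cells at 2×10^6 cells/mL. Aliquots were heated for 3 min across 48°C-58°C, pooled, and extracted in PBS with 0.5% NP-40 at 4°C; the supernatant after 21,000xg for 90 min was soluble protein. This was quantified by TMTpro 16plex LC-MS/MS with channel sums equalised, and thermal stability was reported relative to control samples from duplicates, on a log2 fold-change scale.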

[1] = compound: Cc1cccc(CC(=O)N2CCc3c2ccc(-c2cn(C)c4ncnc(N)c24)c3F)n1
Outline: as §1

nilotinib = compound: Cc1cn(-c2cc(NC(=O)c3ccc(C)c(Nc4nccc(-c5cccnc5)n4)c3)cc(C(F)(F)F)c2)cn1 [nilotinib]
Outline: as §1

[2] = compound: Cc1nc(Nc2n[nH]c3c2CN(C(=O)N[C@H](CN(C)C)c2ccccc2)C3(C)C)c2sccc2n1
Outline: as §1

dasatinib = compound: Cc1nc(Nc2ncc(C(=O)Nc3c(C)cccc3Cl)s2)cc(N2CCN(CCO)CC2)n1 [dasatinib]
Outline: as §1

[3] = compound: Cc1ncc(-c2ccnc(Nc3ccc(S(C)(=O)=O)cc3)n2)n1C(C)C
Outline: as §1

[4] = compound: Cn1cc(-c2ccc3c(c2)CCN3C(=O)Cc2cccc(C(F)(F)F)c2)c2c(N)ncnc21
Outline: as §1

[5] = compound: Cn1cc(-c2ccc3nnc(C(F)(F)c4ccc5ncccc5c4)n3n2)cn1
Outline: as §1

tipifarnib = compound: Cn1cncc1[C@@](N)(c1ccc(Cl)cc1)c1ccc2c(c1)c(-c1cccc(Cl)c1)cc(=O)n2C [tipifarnib]
Outline: as §1

mubritinib = compound: FC(F)(F)c1ccc(/C=C/c2nc(COc3ccc(CCCCn4ccnn4)cc3)co2)cc1 [mubritinib]
Outline: as §1

[6] = compound: NC(=O)Nc1cc(-c2cccc(F)c2)sc1C(=O)N[C@H]1CCCNC1
Outline: as §1

[7] = compound: NC(=O)c1cnc(N[C@@H]2CCCC[C@@H]2N)nc1Nc1cccc(-n2nccn2)c1
Outline: as §1

[8] = compound: NC1(c2ccc(-c3nc4ccn5c(=O)[nH]nc5c4cc3-c3ccccc3)cc2)CCC1
Outline: as §1

[9] = compound: NCC(=O)Nc1ccc(-n2nc(C(F)(F)F)cc2-c2ccc3c(ccc4ccccc43)c2)cc1
Outline: as §1

entinostat = compound: Nc1ccccc1NC(=O)c1ccc(CNC(=O)OCc2cccnc2)cc1 [entinostat]
Outline: as §1

vorinostat = compound: O=C(CCCCCCC(=O)Nc1ccccc1)NO [vorinostat]
Outline: as §1

citarinostat = compound: O=C(CCCCCCNC(=O)c1cnc(N(c2ccccc2)c2ccccc2Cl)nc1)NO [citarinostat]
Outline: as §1

silmitasertib = compound: O=C(O)c1ccc2c(c1)nc(Nc1cccc(Cl)c1)c1ccncc12 [silmitasertib]
Outline: as §1

[10] = compound: O=C1NC(=O)C(c2cnc3ccccn23)=C1c1cn2c3c(cc(F)cc13)CN(C(=O)N1CCCCC1)CC2
Outline: as §1

[11] = compound: c1cc(OCCN2CCCCC2)cc(-c2n[nH]c3ccc(-c4nnc[nH]4)cc23)c1
Outline: as §1

Measured: log2 fold change

AKT1 (UniProt P31749)
Sequence of UniProt P31749 (P31749 whole entry, looked up): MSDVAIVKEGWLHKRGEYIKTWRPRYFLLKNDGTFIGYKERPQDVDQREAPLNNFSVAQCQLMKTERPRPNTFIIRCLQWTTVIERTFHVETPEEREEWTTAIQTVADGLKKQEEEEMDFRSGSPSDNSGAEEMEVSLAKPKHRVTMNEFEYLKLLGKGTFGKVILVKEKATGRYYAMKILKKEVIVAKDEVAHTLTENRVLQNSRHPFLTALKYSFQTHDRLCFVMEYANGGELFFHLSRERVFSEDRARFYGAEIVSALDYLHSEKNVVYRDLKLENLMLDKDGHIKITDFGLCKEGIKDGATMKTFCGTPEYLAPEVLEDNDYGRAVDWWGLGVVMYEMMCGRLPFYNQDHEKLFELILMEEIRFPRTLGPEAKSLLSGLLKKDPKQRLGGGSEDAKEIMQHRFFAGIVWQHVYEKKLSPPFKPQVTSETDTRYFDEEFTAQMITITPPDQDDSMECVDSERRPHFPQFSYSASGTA
active: [8] 1.61
inactive: bafetinib 0.041 | [1] 0.004 | nilotinib 0.033 | [2] -0.275 | dasatinib -0.416 | [3] -0.158 | [4] 0.048 | [5] 0 | tipifarnib -0.136 | mubritinib 0.033 | [6] -0.085 | [7] -0.276 | [9] -0.002 | entinostat 0.201 | vorinostat -0.024 | citarinostat 0.138 | silmitasertib 0.004 | [10] 0.1 | [11] 0.027

AP2M1 (UniProt Q96CW1)
Sequence of UniProt Q96CW1 (Q96CW1 whole entry, looked up): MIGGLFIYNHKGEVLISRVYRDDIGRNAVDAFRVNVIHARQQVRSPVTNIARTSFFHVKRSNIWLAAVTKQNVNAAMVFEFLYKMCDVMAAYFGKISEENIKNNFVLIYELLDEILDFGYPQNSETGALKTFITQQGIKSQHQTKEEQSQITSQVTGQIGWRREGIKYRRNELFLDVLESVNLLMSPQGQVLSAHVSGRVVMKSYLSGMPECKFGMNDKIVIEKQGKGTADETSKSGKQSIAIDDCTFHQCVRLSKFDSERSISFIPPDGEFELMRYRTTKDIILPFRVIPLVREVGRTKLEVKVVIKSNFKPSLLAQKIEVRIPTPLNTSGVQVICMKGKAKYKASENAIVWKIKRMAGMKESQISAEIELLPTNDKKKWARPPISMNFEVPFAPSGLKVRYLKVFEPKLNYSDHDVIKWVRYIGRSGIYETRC
inactive: bafetinib 0.042 | [1] -0.012 | nilotinib 0.012 | [2] 0.031 | dasatinib 0.048 | [3] -0.02 | [4] -0.013 | [5] -0.004 | tipifarnib 0.02 | mubritinib -0.035 | [7] 0.004 | [8] 0.012 | [9] -0.003 | entinostat -0.007 | vorinostat 0.06 | citarinostat -0.004 | silmitasertib 0.029 | [11] -0.209
active: [6] -0.293 | [10] -0.237

BRD8 (UniProt Q9H0E9)
Sequence of UniProt Q9H0E9 (Q9H0E9 whole entry, looked up): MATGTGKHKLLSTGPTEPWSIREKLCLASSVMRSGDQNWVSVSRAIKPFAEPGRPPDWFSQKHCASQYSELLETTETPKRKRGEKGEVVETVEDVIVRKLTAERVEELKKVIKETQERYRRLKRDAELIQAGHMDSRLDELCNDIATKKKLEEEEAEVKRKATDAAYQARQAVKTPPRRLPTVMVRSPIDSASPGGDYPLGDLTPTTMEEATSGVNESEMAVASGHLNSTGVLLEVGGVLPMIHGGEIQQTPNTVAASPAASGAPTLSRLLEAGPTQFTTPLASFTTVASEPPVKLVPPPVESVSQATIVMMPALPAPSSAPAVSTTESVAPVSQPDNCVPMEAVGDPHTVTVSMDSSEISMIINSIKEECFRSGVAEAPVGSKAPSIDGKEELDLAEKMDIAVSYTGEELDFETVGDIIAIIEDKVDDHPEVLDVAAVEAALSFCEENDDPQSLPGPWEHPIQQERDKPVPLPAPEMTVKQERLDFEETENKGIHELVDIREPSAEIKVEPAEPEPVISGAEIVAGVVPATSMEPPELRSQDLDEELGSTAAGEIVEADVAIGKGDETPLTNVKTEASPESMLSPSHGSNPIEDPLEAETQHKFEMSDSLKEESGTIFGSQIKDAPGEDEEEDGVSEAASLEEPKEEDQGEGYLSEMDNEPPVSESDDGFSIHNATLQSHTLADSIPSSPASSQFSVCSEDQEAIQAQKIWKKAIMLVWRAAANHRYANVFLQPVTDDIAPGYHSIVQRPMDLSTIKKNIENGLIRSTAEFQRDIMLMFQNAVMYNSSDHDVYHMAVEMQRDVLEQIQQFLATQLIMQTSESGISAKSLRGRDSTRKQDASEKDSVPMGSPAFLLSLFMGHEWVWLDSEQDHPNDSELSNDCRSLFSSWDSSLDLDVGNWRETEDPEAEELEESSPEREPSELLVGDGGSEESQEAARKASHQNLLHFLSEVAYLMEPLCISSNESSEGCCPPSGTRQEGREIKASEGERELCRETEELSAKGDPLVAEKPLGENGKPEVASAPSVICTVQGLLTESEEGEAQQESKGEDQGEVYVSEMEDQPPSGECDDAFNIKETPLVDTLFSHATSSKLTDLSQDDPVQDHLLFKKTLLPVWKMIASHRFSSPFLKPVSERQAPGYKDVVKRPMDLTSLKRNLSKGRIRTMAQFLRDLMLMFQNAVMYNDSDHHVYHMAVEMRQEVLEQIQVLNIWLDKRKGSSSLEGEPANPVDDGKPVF
inactive: bafetinib -0.032 | [1] -0.072 | nilotinib -0.01 | [2] -0.055 | dasatinib 0.057 | [3] -0.019 | [4] 0.018 | [5] -0.028 | tipifarnib 0.054 | mubritinib 0.011 | [6] 0.008 | [7] -0.107 | [8] 0.038 | [9] -0.014 | entinostat -0.041 | vorinostat -0.125 | citarinostat -0.12 | silmitasertib 0.038 | [10] 0.022 | [11] -0.059

ACACB (UniProt O00763)
inactive: bafetinib 0.145 | [1] -0.021 | nilotinib -0.109 | [2] -0.251 | dasatinib -0.03 | [3] -0.026 | [4] -0.09 | [5] -0.059 | tipifarnib -0.14 | mubritinib -0.147 | [6] -0.02 | [7] -0.043 | [8] -0.047 | [9] 0.084 | entinostat 0.076 | vorinostat 0.082 | citarinostat 0.131 | silmitasertib 0.119 | [10] 0.222 | [11] -0.01

ADK (UniProt P55263)
Sequence of UniProt P55263 (P55263 whole entry, looked up): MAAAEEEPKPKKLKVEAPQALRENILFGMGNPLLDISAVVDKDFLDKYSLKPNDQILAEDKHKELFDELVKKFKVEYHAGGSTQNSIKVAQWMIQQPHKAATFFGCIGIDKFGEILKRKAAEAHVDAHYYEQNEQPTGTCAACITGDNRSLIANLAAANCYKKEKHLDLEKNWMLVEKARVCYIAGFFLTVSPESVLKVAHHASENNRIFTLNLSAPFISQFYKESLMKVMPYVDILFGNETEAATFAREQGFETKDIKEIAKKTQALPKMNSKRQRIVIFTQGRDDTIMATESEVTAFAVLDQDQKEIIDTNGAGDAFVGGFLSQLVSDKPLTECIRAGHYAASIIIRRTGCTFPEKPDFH
inactive: bafetinib 0.201 | [1] 0 | nilotinib 0.122 | [2] 0.208 | [3] 0.07 | [4] 0.006 | [5] 0.241 | tipifarnib 0.291 | mubritinib 0.037 | [6] -0.071 | [7] 0.07 | [8] 0.12 | [9] -0.04 | entinostat -0.087 | vorinostat -0.044 | citarinostat -0.02 | silmitasertib 0.011 | [10] 0.232 | [11] 0.158
active: dasatinib 0.387

ALG5 (UniProt Q9Y673)
Sequence of UniProt Q9Y673 (Q9Y673 whole entry, looked up): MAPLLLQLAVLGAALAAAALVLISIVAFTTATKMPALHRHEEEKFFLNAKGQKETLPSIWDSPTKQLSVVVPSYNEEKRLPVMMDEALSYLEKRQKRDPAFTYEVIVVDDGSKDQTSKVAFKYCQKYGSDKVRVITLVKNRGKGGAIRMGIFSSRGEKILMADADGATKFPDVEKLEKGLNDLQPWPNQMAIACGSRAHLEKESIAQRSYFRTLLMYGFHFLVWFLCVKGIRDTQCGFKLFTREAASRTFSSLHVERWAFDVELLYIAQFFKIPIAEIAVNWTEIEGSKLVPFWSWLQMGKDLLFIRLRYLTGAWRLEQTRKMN
inactive: bafetinib 0.021 | [1] 0.067 | nilotinib 0.009 | [2] -0.123 | dasatinib -0.045 | [3] -0.121 | [4] 0.088 | [5] 0.059 | tipifarnib -0.079 | mubritinib -0.055 | [6] -0.047 | [7] -0.129 | [8] -0.029 | [9] -0.031 | entinostat 0.02 | vorinostat 0.052 | citarinostat 0.051 | silmitasertib 0.075 | [10] -0.106 | [11] 0.08

ATP13A3 (UniProt Q9H7F0)
Sequence of UniProt Q9H7F0 (Q9H7F0 whole entry, looked up): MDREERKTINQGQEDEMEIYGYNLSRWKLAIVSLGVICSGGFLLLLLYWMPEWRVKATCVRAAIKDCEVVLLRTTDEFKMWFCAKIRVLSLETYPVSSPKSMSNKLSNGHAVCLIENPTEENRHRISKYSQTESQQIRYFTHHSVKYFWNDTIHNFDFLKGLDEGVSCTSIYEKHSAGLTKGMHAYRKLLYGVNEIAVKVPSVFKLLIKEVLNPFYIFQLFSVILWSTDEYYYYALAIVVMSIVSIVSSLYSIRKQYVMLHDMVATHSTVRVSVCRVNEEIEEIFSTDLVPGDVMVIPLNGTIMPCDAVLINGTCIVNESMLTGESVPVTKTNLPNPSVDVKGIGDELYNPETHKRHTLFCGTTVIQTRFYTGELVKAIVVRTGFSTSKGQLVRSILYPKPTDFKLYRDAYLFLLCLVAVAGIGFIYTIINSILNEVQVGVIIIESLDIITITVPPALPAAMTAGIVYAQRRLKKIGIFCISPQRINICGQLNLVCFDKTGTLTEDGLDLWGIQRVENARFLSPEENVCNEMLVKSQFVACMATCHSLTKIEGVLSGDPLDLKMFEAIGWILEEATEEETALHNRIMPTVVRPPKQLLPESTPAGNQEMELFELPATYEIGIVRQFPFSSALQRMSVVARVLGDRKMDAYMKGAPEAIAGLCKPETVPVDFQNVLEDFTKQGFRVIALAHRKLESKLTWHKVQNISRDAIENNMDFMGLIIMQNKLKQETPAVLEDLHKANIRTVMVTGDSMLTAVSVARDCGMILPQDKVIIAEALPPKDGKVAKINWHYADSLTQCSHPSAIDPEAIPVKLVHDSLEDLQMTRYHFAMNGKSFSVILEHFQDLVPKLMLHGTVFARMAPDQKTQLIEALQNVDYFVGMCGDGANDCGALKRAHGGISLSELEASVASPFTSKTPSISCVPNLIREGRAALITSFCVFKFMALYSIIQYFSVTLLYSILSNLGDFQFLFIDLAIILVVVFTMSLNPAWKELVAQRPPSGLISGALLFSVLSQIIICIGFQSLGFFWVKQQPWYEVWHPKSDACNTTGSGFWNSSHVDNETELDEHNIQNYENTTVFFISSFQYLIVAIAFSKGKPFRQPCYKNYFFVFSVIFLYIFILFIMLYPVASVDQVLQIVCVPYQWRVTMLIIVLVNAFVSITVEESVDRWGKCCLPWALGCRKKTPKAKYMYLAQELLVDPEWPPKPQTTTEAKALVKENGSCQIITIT
inactive: bafetinib -0.067 | [1] 0.116 | nilotinib -0.015 | [2] -0.06 | dasatinib 0.008 | [3] 0.024 | [4] -0.099 | [5] 0.002 | tipifarnib 0.098 | mubritinib -0.049 | [6] -0.072 | [7] 0.027 | [8] -0.082 | [9] 0.039 | entinostat 0.026 | vorinostat -0.026 | citarinostat -0.033 | silmitasertib 0.048 | [10] 0.02 | [11] -0.099

AMFR (UniProt Q9UKV5)
Sequence of UniProt Q9UKV5 (Q9UKV5 whole entry, looked up): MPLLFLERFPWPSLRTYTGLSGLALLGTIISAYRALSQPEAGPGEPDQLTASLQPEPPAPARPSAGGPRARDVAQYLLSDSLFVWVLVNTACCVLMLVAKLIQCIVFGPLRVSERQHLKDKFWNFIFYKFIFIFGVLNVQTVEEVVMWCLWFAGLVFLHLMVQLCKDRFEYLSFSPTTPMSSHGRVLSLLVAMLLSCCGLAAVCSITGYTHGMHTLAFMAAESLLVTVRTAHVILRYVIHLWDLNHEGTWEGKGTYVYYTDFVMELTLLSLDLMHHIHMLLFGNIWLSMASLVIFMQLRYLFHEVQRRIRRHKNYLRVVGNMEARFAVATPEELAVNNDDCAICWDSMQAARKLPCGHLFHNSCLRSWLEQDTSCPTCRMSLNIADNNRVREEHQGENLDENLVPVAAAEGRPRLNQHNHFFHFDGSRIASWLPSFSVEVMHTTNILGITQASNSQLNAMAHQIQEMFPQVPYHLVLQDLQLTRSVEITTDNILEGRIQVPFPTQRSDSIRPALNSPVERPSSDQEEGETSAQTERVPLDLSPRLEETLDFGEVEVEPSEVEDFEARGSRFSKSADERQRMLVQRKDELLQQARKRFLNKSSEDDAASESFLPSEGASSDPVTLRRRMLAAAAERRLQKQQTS
inactive: bafetinib -0.095 | [1] 0.099 | nilotinib -0.051 | [2] -0.016 | dasatinib -0.094 | [3] 0.049 | [4] 0.029 | [5] -0.06 | tipifarnib 0.05 | mubritinib -0.018 | [6] -0.024 | [7] -0.128 | [8] -0.115 | [9] -0.075 | entinostat 0.051 | vorinostat 0.055 | citarinostat 0.012 | silmitasertib 0.07 | [10] -0.032 | [11] 0.021

From the supplement of paper PMC10849652
